Laboratory results from PubChem BioAssay AID2314 (National Center for Advancing Translational Sciences (NCATS), 2010).
In all, about 300,000 compounds went through this assay and about 37,000 (12%) were called active. The entries come from a sample that favours actives as a whole. Unmarked numbers belong to inactive results. Rule as the data show it: active = max response mostly above about 13% (no sharp cut-off); inactive = mostly below about 14%.

Experiment: Cycloheximide Counterscreen for Small Molecule Inhibitors of Shiga Toxin; also: read at 38.3 µM for the half of the compounds with a filed dose; 0% is about no effect
Conditions: cell reporter, cycloheximide protein synthesis inhibition counterscreen; hits give high values
`Cc1nc2ccc(C(=O)O)cc2[nH]1` showed a max response of -7.8%. `COc1ccc(S(=O)(=O)NCC(=O)NC2CC2)cc1OC` gave a max response of -2.51%. `COCCN1C(=O)C(=O)/C(=C(/O)c2ccc(S(=O)(=O)N3CCOCC3)cc2)C1c1ccc(O)c(OC)c1` (stereo not drawn) gave a max response of -5.59%. With `C/C(=N\NC(=O)c1ccc(C)cc1)C1C(=O)c2ccccc2C1=O` the max response was 23.4% (active). `Cc1ccc(-n2c(C)cc(/C=N/Nc3ccc([N+](=O)[O-])cn3)c2C)c(C)c1` showed a max response of 20.7%. With `Cc1occc1C(=O)Nc1nnc(C2CCCCC2)s1` the max response was 17.4% (active). Work on `Cc1ccc(S(=O)(=O)/N=C(\N)c2ccc(F)cc2)cc1` yielded a max response of 6.04%. For `Cc1ccc(C(=O)Nc2nc(N)n(-c3ccccc3)n2)cc1`, the max response was 20.3% (active). Work on `Cc1ccc2c(c1)C1CN(C)CCC1N2S(=O)(=O)c1ccc(Oc2ccc([N+](=O)[O-])cc2)cc1` (stereo not drawn) yielded a max response of -3.12%. With `COc1cc(/C=N/Nc2nc3ccccc3s2)ccc1O` the max response was 72.3% (active). With `COc1cccc(CC2(CO)CCCN(Cc3nc(-c4cccs4)oc3C)C2)c1` (stereo not drawn) the max response was 1.79%. `Cc1cccc(NC(=O)C2CCN(S(=O)(=O)c3cccc4cccnc34)CC2)c1` gave a max response of -2.32%. For `N#Cc1c(-c2ccccc2)c(-c2ccccc2)n[nH]c1=O`, the max response was 0.547%. With `O=C(c1cc2cc(Br)cc(Br)c2oc1=O)N1CCOCC1` the max response was 0.493%. With `CC(C)CNS(=O)(=O)c1ccc(CCC(=O)NCc2ccc(Cl)cc2)cc1` the max response was -1.7%. Work on `Cc1ccc(C)c(OCc2cc(C(=O)N3CCN(c4cnccn4)CC3)no2)c1` yielded a max response of 19.7%. Compound `O=C(NCc1cccc(Cl)c1)C1CCN(c2nnc(N3CCCC3=O)s2)CC1` has a max response of -2.64%. In the case of `COc1ccc(/C=N/OCC(=O)N(Cc2ccccc2)c2ccccc2C(=O)O)cc1`, the max response is reported as -1.3%. Work on `COC(=O)c1ccccc1NC(=O)c1ccc(C#N)cc1` yielded a max response of 14.4%. `CCOC(=O)c1c(-c2ccccc2)oc2cc(Br)c(O)c(C=O)c12` gave a max response of 5.72%. For `Cc1ccc(C(CNC(=O)Nc2cccc(C)c2)N2CCN(C)CC2)cc1` (stereo not drawn), the max response was -4.7%. With `COC(=O)c1ccc(C(=O)NC2CC(C)(C)Cc3c2cnn3-c2ccc(F)cc2)nc1` (stereo not drawn) the max response was 24.5% (active). `O=C(CN(C(=O)c1csnn1)c1cccc(Cl)c1)NC1CCCC1` gave a max response of 4.33%. With `O=c1c2cc(-c3ccccc3)sc2nc2n1N=C(c1cccs1)CS2` the max response was 57% (active). With `CCn1c(SCC(=O)Nc2nc(C)cs2)nnc1C(C)NC(=O)c1ccccc1` (stereo not drawn) the max response was 1.33%. With `COC(=O)c1[nH]c2ccc(Br)cc2c1NC(=O)Oc1ccccc1` the max response was 47% (active). `CCCCc1nn(-c2ccccc2C(F)(F)F)c(=O)n1Cc1ccc(-c2ccccc2S(=O)(=O)NC(=O)c2sccc2C)cc1` gave a max response of -3.92%. `CC1CCCCC1NC(=O)CSc1nnc(-c2ccncc2)n1CCCN(C)C` (stereo not drawn) gave a max response of -2.68%. In the case of `Cn1c(CO)cnc1SCc1ccccc1`, the max response is reported as 21.1% (active). In the case of `O=C(Nc1nc2ccc([N+](=O)[O-])cc2s1)c1ccncc1`, the max response is reported as 23.5% (active). With `O=C(/C=C/c1ccc(OCc2c(F)cccc2Cl)cc1)N1CCOCC1` the max response was 27.3% (active). `COc1ccc(NC(=S)N2CCc3cc(OC)c(OC)cc3C2)cc1` gave a max response of 14.2%. With `CNC(=S)N/N=C1\C2CN3CCN(C2)CC1(c1ccccc1)C3` the max response was 0.185%. With `COC(=O)Nc1nc2ccc(Sc3ccccc3)cc2[nH]1` the max response was 27.6% (active). For `O=C1CSC(=S)N1/N=C/c1ccc(O)c([N+](=O)[O-])c1`, the max response was 2.96%. With `S=C(NCCC1=CCCCC1)Nc1ccccc1` the max response was 39.2% (active). For `COc1ccc(N(C(=O)c2ccc(C)cc2)S(=O)(=O)c2cccs2)cc1`, the max response was 10.9%. With `CCOC(=O)c1c(C)[nH]c2c1-c1ccccc1C(=O)C2=O` the max response was 12.4%. Work on `CCN(CC)S(=O)(=O)c1ccc(NC(=O)c2cccnc2Cl)c(NC(=O)c2cccnc2Cl)c1` yielded a max response of -1.75%. Work on `CC(C)Oc1ccc(CN2CCC(n3nccc3NC(=O)c3cccnc3)CC2)cc1` yielded a max response of 2.69%. For `Cc1c(C(=O)N2CCN(c3ccc(F)cc3)CC2)oc2c1C(=O)CCC2`, the max response was -3.49%. For `O=C(Nc1nonc1-c1ccc(Cl)cc1)c1ccco1`, the max response was 7.55%. `Cc1cc(=O)oc2cc(OC(C)C(=O)NCCc3ccc(S(N)(=O)=O)cc3)ccc12` (stereo not drawn) showed a max response of -2.25%. In the case of `Cc1c(CCC(=O)O)c(=O)oc2c(C)c(OCc3ccccc3Cl)ccc12`, the max response is reported as 1.9%. For `Cc1cc(C)cc(NC(=O)CCN2C(=O)c3ccccc3C2=O)c1`, the max response was 7.24%. In the case of `Cc1ccc(S(=O)(=O)c2c(COC(=O)c3cccc(Cl)c3)c(-c3ccccc3)nn2C)cc1`, the max response is reported as -6.17%. Work on `COCCCNC(=O)c1ccc2c(c1)ncn2-c1ccccc1OC` yielded a max response of 10.4%. For `Cc1ccc(NC(=O)c2c(NC(=O)CCC(=O)O)sc3c2CCCCC3)cc1`, the max response was 39.3% (active). With `Cc1nc2cc(-c3ccc(F)cc3)nn2c(N2CCOCC2)c1C` the max response was 16.4%. `Cc1nn(-c2ccccc2)c(-n2cccc2)c1C(=O)O` showed a max response of -4.68%. In the case of `Cc1ccc(S(=O)(=O)N(CC(O)CN2CCCCC2)c2cccc([N+](=O)[O-])c2)cc1` (stereo not drawn), the max response is reported as -3.71%. Work on `CC(O)c1cccc(NC(=O)Cc2cccc3ccccc23)c1` (stereo not drawn) yielded a max response of -1.49%. `COc1ccc(N2CCN(C3CC(=O)N(c4ccc5c(c4)OCCO5)C3=O)CC2)cc1` (stereo not drawn) gave a max response of 1.96%. `NNC(=O)CSc1nnc(-c2ccccc2)n1-c1ccccc1` gave a max response of -4.61%. For `Cc1ccc(C(=O)NNC(=O)c2cc3cc4ccccc4nc3s2)cc1`, the max response was -2.84%. `COC(=O)c1cc(CNC(=O)CC(C)c2ccccc2)ccc1OC` (stereo not drawn) showed a max response of 0.629%. Compound `CC1CCN(C(=S)NC(=O)c2ccccc2Br)CC1` has a max response of 3.84%. `CCOC(=O)CNC(=O)CSc1ncccc1-c1nc2ccccc2[nH]1` showed a max response of 6.47%. `Cc1cc(C)c2nc(N(CCN(C)C)C(=O)/C=C/c3cccs3)sc2c1` gave a max response of -3.7%. `O=C(N/N=C\c1cccnc1)c1cc(-c2ccccc2)nc2c(Cl)cccc12` showed a max response of -2.05%. `CCCNC(=O)Nc1ccccc1C(=O)Nc1ccc(OC)cc1` gave a max response of 2.17%. In the case of `CN(C)c1cc(-c2ccc(F)cc2)oc(=O)c1Cl`, the max response is reported as 2.21%. In the case of `O=C(Cn1c(=O)sc2ccccc21)Nc1nc2c(s1)CCCC2`, the max response is reported as 3.35%. With `Cc1ccc(-c2noc(CSc3nnnn3-c3ccccc3)n2)cc1` the max response was 17.8% (active). For `Cc1ccccc1OCC(=O)N(Cc1cccc(F)c1)C1CCS(=O)(=O)C1` (stereo not drawn), the max response was -13%. Compound `O=c1c2ccccc2nc(/C=C/c2ccc(F)cc2)n1-c1ccccc1O` has a max response of 6.44%. With `COc1ccc(NC(=O)N2CCCC(C(=O)Nc3ccccc3OC)C2)cc1` (stereo not drawn) the max response was -2.82%. In the case of `O=C(NCCc1ccccc1)C1CCN(S(=O)(=O)c2ccc(Br)s2)CC1`, the max response is reported as 11.9% (active). For `Cc1c(C(=O)Nc2ccccc2)sc2nc3n(c(=O)c12)CCCCC3`, the max response was 36.1% (active). With `O=C(CN(c1ccc2c(c1)OCCO2)S(=O)(=O)c1ccccc1)Nc1ccc2c(c1)OCO2` the max response was 11.4%. In the case of `Cc1ccc(Nc2nc(-c3ccc(O)cc3O)cs2)nc1`, the max response is reported as 50.9% (active). For `CC(=O)c1ccc2c(ccc3ccccc32)c1`, the max response was 67.2% (active). `CCn1c(SCC(=O)NC2CCCC2)nnc1-c1ccoc1C` showed a max response of -1.45%. For `CCc1ccc(OCC(=O)N(Cc2ccccc2)C2CCS(=O)(=O)C2)cc1` (stereo not drawn), the max response was -3.33%. Compound `Cc1ccc(C(=O)Nc2ccc(NC(=O)c3cccs3)cc2)c(C)c1` has a max response of 3.31%. In the case of `COc1ccc(NC(=O)C(CC(C)C)NC(=O)C2CCC(C)CC2)cc1` (stereo not drawn), the max response is reported as 6.1%. `Cc1cc(C)n(CC(O)CN(c2ccccc2)S(=O)(=O)c2ccc3ccccc3c2)n1` (stereo not drawn) gave a max response of -3.48%. In the case of `Cc1ccc(Nc2nc(C)cc(C)c2C(N)=O)cc1`, the max response is reported as -4.97%. With `CCN(CC)c1ccc2oc(=O)c(C)nc2c1` the max response was 16.6% (active). With `COc1ccccc1-c1noc(CSc2nc(C)cc(=O)[nH]2)n1` the max response was 1.82%. `COc1cc2ccccc2cc1C(=O)Nc1ccc(NC(=O)c2cccs2)cc1` showed a max response of -2.59%. With `O=C(Nn1cnc2ccccc2c1=O)c1ccc(F)cc1Cl` the max response was 22.9% (active). `CCOc1ccc(CN2CCN(Cc3ccc4cc(F)ccc4n3)CC2CCO)cc1` (stereo not drawn) gave a max response of -3.76%. Work on `Cc1ccc(-c2noc(CCC(=O)Nc3ccccc3N3CCN(C)CC3)n2)cc1` yielded a max response of 3.85%. With `C=CCSc1nc2ccccc2[nH]1` the max response was 12.4%. With `CCOC(=O)[C@@H]1[C@H]2COc3ccc(Br)cc3[C@H]2N2C(=O)N(c3ccc(Cl)cc3)C(=O)[C@@]12C` the max response was -3.81%. `Cc1ccc(N(C(=O)CNC(=O)c2ccco2)C(C(=O)NC2CCCC2)c2ccncc2)cc1` (stereo not drawn) showed a max response of -1.23%. `CC(=O)Nc1ccc(/C=N/Nc2ccc(C(=O)c3c(C)cc4ccccn34)cc2[N+](=O)[O-])cc1` showed a max response of 3.53%. With `Cc1c(NS(=O)(=O)c2ccc(NC3CCCC3)c([N+](=O)[O-])c2)c(=O)n(-c2ccccc2)n1C` the max response was -1.22%. For `COc1ccc(CNC(=O)c2ccc(Br)s2)cc1OC`, the max response was 10.2%. With `O=C(CCc1nnc(Cc2ccc3c(c2)OCO3)o1)NCCc1ccccc1Cl` the max response was 4.94%. For `C=CCn1c(=O)c(C(=O)Nc2ncccc2O)c(O)c2ccccc21`, the max response was 0.679%. `COC(=O)C(C)Oc1ccc2c(c1)O/C(=C\c1cccc(Br)c1)C2=O` (stereo not drawn) gave a max response of 1.99%. With `C/C(=N\NC(=O)c1cc2c(s1)CCC(C)C2)c1cccnc1` (stereo not drawn) the max response was 19.2% (active). Work on `CSc1ccc(CNC(=O)c2ccc(NC(=O)C3=CSCCO3)cc2)cc1` yielded a max response of 3.98%. `CCOc1ccc(N2CC(C(=O)NCc3ccccn3)CC2=O)cc1` (stereo not drawn) gave a max response of -11.6%. With `CC(C)(C)c1cc[n+](-c2[nH]c(=O)sc2/C=N/N=C(\[O-])c2ccccc2)cc1` the max response was 25.7% (active). Work on `Cc1ccc2c(C)c(C(=O)N(C)CCC3CCCCO3)oc2c1C` (stereo not drawn) yielded a max response of 17.8%.
